# Legend:
# Assay in all cases: DAPPL (digital affinity profiling via proximity ligation, sequencing); 10 mM Tris-HCl pH 7.5, 50 mM NaCl, 1 mM DTT, 4% glycerol, room temperature, 30 min; GST-TFs on glutathione beads, 16-mer random dsDNA library, 0.1% formaldehyde crosslink after washing; high values mean tight binding
# Settings in all cases: protein: recombinant; tags: N-terminal GST; dsDNA, one strand shown
# FLI1 = molecular target: T1, FLI1 (Homo sapiens, UniProt Q01543 1-452)
# T1 sequence: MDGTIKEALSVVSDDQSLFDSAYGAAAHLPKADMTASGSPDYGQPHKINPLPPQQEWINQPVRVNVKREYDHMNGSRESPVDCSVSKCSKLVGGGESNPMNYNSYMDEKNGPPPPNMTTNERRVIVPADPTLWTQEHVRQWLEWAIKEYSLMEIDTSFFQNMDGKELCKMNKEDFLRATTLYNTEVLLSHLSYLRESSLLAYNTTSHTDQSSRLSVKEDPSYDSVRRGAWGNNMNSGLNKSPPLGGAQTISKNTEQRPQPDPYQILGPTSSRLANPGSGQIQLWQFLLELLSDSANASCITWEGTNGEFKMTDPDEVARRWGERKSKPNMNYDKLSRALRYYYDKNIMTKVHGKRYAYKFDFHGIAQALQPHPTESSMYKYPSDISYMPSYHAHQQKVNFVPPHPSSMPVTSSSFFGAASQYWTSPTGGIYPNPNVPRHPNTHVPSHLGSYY
# In short: (§1)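 In yeast, human transcription factors were expressed with a GST fusion, then pulled down on glutathione beads and given DNA barcodes. Pooled with a tag-only sample, they were exposed to 200 nmole of a 16-mer random double-stranded DNA library (Tris/NaCl/DTT/glycerol buffer, room temperature, 30 min), washed, crosslinked with 0.1% formaldehyde, proximity-ligated using BsaI/T4 ligase for 1 h at 37 °C, PCR-amplified and read on an Illumina NextSeq500. Each hexamer's frequency of reads for a factor, divided by the matching frequency for the tag-only sample, gives the binding signal.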
# ELK1 = molecular target: T2, ELK1 (Homo sapiens, UniProt P19419 1-428)
# T2 sequence: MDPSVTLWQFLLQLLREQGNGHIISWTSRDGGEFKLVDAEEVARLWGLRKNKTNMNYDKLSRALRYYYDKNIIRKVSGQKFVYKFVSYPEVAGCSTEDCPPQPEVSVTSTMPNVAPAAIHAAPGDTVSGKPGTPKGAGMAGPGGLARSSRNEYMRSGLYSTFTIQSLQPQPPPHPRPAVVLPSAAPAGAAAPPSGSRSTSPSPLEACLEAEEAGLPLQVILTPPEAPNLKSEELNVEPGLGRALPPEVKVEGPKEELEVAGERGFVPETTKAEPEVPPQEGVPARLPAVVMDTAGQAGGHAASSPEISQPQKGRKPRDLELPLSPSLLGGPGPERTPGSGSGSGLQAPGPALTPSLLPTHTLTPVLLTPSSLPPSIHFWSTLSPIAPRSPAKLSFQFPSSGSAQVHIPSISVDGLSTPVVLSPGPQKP
# In short: as §1
# GABPA = molecular target: T3, GABPA (Homo sapiens, UniProt Q06546 1-454)
# T3 sequence: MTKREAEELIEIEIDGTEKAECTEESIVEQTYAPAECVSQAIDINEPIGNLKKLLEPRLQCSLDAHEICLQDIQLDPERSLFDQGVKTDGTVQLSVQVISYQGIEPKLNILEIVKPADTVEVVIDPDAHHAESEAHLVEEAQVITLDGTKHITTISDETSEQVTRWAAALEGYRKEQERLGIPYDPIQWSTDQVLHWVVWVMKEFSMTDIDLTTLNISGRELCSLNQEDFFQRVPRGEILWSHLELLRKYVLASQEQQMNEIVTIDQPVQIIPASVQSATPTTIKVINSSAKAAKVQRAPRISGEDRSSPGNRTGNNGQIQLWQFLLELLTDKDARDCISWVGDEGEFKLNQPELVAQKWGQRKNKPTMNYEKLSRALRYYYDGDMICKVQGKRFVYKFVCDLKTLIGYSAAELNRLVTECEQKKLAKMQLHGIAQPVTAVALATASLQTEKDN
# In short: as §1
# ELF1 = ELF1 (Homo sapiens, UniProt P32519 1-619)
# In short: as §1
# EHF = molecular target: T4, EHF (Homo sapiens, UniProt Q9NZC4 1-300)
# T4 sequence: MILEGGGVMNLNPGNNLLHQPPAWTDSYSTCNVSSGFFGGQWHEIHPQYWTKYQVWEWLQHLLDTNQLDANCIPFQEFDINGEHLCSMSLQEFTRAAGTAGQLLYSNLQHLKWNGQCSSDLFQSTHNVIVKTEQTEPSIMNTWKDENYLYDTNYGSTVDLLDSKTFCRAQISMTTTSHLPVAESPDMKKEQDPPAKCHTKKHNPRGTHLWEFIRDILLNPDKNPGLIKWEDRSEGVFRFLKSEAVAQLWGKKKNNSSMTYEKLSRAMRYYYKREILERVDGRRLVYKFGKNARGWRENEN
# In short: as §1
# SPI1 = SPI1 (Homo sapiens, UniProt P17947 1-270)
# In short: as §1
# ELK3 = molecular target: T5, ELK3 (Homo sapiens, UniProt P41970 1-407)
# T5 sequence: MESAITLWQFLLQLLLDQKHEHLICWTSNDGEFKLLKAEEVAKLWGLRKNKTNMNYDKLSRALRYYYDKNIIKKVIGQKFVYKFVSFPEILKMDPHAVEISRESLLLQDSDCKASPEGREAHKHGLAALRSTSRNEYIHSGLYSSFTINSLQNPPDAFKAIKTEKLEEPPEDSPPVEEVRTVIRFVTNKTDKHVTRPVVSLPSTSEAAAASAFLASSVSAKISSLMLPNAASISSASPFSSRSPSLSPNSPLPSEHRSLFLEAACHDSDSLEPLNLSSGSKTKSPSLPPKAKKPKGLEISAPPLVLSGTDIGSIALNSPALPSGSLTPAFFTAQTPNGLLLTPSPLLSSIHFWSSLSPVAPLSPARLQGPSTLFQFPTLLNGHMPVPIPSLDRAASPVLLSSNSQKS
# In short: as §1
# ELF3 = molecular target: T6, ELF3 (Homo sapiens, UniProt P78545 1-371)
# T6 sequence: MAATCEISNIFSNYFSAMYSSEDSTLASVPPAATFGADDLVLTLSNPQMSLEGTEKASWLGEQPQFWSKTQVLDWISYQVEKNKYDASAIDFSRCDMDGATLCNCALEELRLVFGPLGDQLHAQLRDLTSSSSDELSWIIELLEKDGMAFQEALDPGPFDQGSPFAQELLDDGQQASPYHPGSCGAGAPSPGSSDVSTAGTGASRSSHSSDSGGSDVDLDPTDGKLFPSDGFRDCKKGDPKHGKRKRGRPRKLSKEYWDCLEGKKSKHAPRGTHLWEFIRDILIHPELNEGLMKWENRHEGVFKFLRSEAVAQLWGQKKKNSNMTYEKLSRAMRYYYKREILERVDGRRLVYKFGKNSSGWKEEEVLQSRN
# In short: as §1
# ERF = molecular target: T7, ERF (Homo sapiens, UniProt P50548 1-548)
# T7 sequence: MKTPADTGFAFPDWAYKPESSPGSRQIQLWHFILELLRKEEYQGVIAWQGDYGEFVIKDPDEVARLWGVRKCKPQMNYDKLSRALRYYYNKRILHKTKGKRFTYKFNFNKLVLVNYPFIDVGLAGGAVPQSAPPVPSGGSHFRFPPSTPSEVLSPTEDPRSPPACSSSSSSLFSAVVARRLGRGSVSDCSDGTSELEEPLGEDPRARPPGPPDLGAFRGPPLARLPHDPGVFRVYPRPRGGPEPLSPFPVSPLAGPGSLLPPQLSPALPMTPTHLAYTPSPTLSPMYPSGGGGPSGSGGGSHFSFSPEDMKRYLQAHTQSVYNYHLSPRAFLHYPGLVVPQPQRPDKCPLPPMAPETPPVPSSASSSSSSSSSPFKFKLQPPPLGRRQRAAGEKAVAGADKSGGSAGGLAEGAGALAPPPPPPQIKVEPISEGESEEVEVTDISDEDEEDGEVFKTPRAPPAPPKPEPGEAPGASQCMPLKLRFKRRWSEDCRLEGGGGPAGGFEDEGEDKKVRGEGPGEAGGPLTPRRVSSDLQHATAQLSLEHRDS
# In short: as §1
# ETV3L = molecular target: T8, ETV3L (Homo sapiens, UniProt Q6ZN32 1-361)
# T8 sequence: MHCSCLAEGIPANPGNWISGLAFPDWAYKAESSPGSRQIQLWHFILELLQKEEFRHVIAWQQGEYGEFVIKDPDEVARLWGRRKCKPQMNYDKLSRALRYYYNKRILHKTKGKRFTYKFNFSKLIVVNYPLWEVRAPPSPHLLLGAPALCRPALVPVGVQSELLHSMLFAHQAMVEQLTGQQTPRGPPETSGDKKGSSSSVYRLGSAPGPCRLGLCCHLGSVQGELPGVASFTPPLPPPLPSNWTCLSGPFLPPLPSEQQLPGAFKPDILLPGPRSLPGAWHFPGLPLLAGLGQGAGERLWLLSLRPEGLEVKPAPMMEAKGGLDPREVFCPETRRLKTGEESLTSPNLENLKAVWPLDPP
# In short: as §1
# SPDEF = molecular target: T9, SPDEF (Homo sapiens, UniProt O95238 1-335)
# T9 sequence: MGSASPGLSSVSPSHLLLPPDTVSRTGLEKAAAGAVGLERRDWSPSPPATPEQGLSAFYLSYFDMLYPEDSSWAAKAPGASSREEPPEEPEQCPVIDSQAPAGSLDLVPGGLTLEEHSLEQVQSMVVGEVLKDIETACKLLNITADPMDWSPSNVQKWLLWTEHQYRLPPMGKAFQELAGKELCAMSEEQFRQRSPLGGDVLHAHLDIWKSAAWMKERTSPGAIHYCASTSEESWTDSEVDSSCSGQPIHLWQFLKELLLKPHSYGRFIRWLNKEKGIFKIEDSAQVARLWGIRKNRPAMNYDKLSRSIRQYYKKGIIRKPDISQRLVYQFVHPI
# In short: as §1
# ETV7 = molecular target: T10, ETV7 (Homo sapiens, UniProt Q9Y603 1-341)
# T10 sequence: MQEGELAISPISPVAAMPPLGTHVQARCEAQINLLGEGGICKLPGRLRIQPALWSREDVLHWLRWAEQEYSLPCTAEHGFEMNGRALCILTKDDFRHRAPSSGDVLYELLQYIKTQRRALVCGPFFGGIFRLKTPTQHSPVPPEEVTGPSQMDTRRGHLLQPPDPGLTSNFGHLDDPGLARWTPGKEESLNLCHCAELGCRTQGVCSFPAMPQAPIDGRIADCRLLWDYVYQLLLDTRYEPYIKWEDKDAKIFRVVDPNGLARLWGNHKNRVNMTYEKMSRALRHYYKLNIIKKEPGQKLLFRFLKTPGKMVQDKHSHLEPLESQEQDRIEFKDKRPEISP
# In short: as §1
# ETV3 = molecular target: T11, ETV3 (Homo sapiens, UniProt P41162-2 1-143)
# T11 sequence: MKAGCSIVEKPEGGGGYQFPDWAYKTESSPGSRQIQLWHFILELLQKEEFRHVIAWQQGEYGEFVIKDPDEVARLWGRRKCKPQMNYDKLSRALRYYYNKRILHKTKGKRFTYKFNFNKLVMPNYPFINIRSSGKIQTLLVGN
# In short: as §1
# ETV6 = ETV6 (Homo sapiens, UniProt P41212 1-452)
# In short: as §1
# ELF1, sequence (P32519 whole entry): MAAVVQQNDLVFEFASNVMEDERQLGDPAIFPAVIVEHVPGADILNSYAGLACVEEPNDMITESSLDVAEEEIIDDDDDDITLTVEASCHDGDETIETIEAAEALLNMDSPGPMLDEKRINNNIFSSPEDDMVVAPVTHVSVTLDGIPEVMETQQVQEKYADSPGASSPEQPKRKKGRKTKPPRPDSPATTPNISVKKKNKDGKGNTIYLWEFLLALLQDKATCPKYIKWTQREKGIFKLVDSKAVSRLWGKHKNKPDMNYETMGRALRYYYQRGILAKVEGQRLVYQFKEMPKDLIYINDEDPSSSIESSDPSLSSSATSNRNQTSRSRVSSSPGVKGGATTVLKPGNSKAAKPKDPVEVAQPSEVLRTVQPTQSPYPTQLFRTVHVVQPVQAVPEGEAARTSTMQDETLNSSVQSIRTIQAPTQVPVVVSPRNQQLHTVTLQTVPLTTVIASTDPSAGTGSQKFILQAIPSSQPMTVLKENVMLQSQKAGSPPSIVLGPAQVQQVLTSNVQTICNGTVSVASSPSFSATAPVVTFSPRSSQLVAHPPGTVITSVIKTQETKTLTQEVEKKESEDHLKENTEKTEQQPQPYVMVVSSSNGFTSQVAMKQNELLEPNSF
# ETV6, sequence (P41212 whole entry): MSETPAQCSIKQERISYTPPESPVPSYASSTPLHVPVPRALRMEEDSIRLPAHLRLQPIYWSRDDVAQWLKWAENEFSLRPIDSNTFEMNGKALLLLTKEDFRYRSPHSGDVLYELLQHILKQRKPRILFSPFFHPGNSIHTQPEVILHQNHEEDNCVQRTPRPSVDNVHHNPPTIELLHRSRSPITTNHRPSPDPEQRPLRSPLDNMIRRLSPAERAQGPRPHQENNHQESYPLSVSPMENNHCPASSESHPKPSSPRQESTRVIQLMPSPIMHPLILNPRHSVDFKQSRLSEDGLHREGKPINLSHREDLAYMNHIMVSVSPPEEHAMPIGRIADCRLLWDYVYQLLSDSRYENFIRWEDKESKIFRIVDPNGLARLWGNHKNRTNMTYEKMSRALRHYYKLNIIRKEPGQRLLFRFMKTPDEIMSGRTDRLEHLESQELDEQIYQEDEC
sequence,measurement,setting,value
CTGGTG,binding signal,FLI1,"1.01 fold enrichment (6-mer frequency, TF over GST control)"
same,binding signal,ELK1,"1.05 fold enrichment (6-mer frequency, TF over GST control)"
same,binding signal,GABPA,"1.01 fold enrichment (6-mer frequency, TF over GST control)"
same,binding signal,ELF1,"1.02 fold enrichment (6-mer frequency, TF over GST control)"
same,binding signal,EHF,"1.09 fold enrichment (6-mer frequency, TF over GST control)"
same,binding signal,SPI1,"1.04 fold enrichment (6-mer frequency, TF over GST control)"
same,binding signal,ELK3,"1.15 fold enrichment (6-mer frequency, TF over GST control)"
same,binding signal,ELF3,"1.09 fold enrichment (6-mer frequency, TF over GST control)"
same,binding signal,ERF,"1.05 fold enrichment (6-mer frequency, TF over GST control)"
same,binding signal,ETV3L,"1.06 fold enrichment (6-mer frequency, TF over GST control)"
same,binding signal,SPDEF,"1.01 fold enrichment (6-mer frequency, TF over GST control)"
same,binding signal,ETV7,"1.04 fold enrichment (6-mer frequency, TF over GST control)"
same,binding signal,ETV3,"1.03 fold enrichment (6-mer frequency, TF over GST control)"
same,binding signal,ETV6,"1.03 fold enrichment (6-mer frequency, TF over GST control)"
TGTTGG,binding signal,FLI1,"1.01 fold enrichment (6-mer frequency, TF over GST control)"
same,binding signal,SPDEF,"1 fold enrichment (6-mer frequency, TF over GST control)"
GTGACT,binding signal,FLI1,"1.02 fold enrichment (6-mer frequency, TF over GST control)"
same,binding signal,ETV3L,"1.01 fold enrichment (6-mer frequency, TF over GST control)"
